In PubChem BioAssay:
Activity calls are given as the source filed them.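 Rule for the calls, unless noted: active = fluorescence slope higher than the sample average by over 3 SD (cut at about -0.22 in these data, passing the limit was not always enough); inactive = the rest.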

Assays:
[1] = inhibitors of TNFa-induced NFkB p65 translocation, primary screen, imaging, HUVEC, MLSMR starter and 10KST1 sets (AID 438;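 active = inhibition above 20% together with a positive visual image hit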;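 note: compound added about 3h40 before a 20 min TNFalpha stimulation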;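 for inhibition: signal is the nuclear over cytoplasmic p65 intensity ratio per well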); conditions: HUVEC TNFa-induced p65 nuclear translocation; cell count: measured here: nuclei count (cytotoxicity indicator), at 2.08 µM; inhibition: at 2 µM, stronger effect = higher value, 0% TNFa-plus-vehicle, 100% no-TNFa wells
[2] = inhibitors of mutant huntingtin aggregation, primary screen, imaging, exon1htt(103Q)mCFP cells, high-content imaging (AID 483;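 active = visual image review flags a hit and inhibition of aggregation exceeds 20%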;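 note: compound exposure lasted 3 days before fixation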;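 for nuclei count: percent of the per-plate median nuclei count of sample wells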); conditions: exon1htt(103Q)mCFP cell line, aggregate imaging, at 2 µM; inhibition of aggregation: stronger effect = higher value; nuclei count: measured here: cell count, toxicity
[3] = inhibitors of E-selectin induction by TNFa, primary screen, imaging, HUVEC, immunofluorescence, MLSMR starter and 10KST1 sets (AID 487;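 active = visually confirmed hit in the image check and inhibition above 20%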;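 for inhibition: signal is fraction of cell area covered by stained E-selectin grains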;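 for nuclei count: 100% = median nuclei count of all wells on the same plate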); conditions: HUVEC TNFalpha-induced E-selectin immunofluorescence imaging, at 2 µM; inhibition: stronger effect = higher value; nuclei count: measured here: cell number, toxicity
[4] = biological target: Voltage-gated potassium channel subunit beta-2 (Rattus norvegicus) (UniProt P62483); assay: KvBeta enzyme negative modulators, primary screen, biochemical, NADPH fluorescence (AID 622); conditions: recombinant KvBeta, 4-cyanobenzaldehyde reduction, at 10 µM, stronger effect = higher value;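 note: slope of raw intensity against log time taken from 70 to 1610 s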
[5] = biological target: Voltage-gated potassium channel subunit beta-2 (Rattus norvegicus) (UniProt P62483); assay: KvBeta positive modulators, primary screen, biochemical, NADPH fluorescence (AID 623;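 active = NADPH fluorescence slope more negative than the mean of all samples by about 3 SD, 99.7% confidence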;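 note: fluorescence intensity change per second fitted from 20 to 320 s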); conditions: Recombinant KvBeta, NADPH fluorescence decrease slope, 10 min; at 10 µM; stronger effect = lower value
[6] = biological target: Alpha-2C adrenergic receptor (Homo sapiens) (UniProt P18825); assay: modulators of alpha2C/GIRK thallium flux, primary screen, cell-based, HEK293 alpha2C/GIRK1/2 (AID 624;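 active = fluorescence slope after compound addition differing from the mean of all screened samples at 99.7% confidence, in either direction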;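 note: slope of fluorescence ratio to pre-addition baseline per second over 15 to 24 s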); conditions: thallium flux BTC fluorescence, at 10 µM, actives lie on both sides
[7] = inhibitors of Sendai virus-induced IRF3 signaling, primary screen, TLR/RLR signaling modifier project, cell-based, Sendai virus stimulus, luciferase, 10K MLSCN set (AID 602276;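 active = inhibition at or above 50% at 10 µM; inactive = inhibition below 50%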;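 note: firefly luciferase from ISG56 promoter only with Renilla not read in this screen; 0% = Sendai virus plus DMSO and 100% = medium plus DMSO without virus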); conditions: HEK293 RL24 IRF3 luciferase reporter, at 10 µM, stronger effect = higher value
[8] = inhibitors of poly I:C-induced TLR3 signaling, primary screen, cell-based, poly I:C stimulus, luciferase, 10K MLSCN set (AID 602277;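 active = inhibition of the reporter signal at or above 50%; inactive = inhibition below 50%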); conditions: HEK293-TLR3 RL24 IRF3 luciferase reporter, at 10 µM, stronger effect = higher value

Sequence of Voltage-gated potassium channel subunit beta-2 (Rattus norvegicus) (P62483 whole entry, looked up): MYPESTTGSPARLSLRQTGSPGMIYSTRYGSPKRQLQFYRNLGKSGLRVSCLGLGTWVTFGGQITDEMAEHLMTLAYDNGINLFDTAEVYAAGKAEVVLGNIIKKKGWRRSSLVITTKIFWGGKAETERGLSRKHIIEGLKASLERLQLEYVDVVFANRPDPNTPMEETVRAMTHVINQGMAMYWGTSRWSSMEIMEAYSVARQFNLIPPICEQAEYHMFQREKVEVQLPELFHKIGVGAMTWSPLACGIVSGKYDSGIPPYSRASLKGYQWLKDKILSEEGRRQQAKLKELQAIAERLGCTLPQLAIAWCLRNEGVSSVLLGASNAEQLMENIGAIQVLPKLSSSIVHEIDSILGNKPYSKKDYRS
Sequence of Alpha-2C adrenergic receptor (Homo sapiens) (P18825 whole entry, looked up): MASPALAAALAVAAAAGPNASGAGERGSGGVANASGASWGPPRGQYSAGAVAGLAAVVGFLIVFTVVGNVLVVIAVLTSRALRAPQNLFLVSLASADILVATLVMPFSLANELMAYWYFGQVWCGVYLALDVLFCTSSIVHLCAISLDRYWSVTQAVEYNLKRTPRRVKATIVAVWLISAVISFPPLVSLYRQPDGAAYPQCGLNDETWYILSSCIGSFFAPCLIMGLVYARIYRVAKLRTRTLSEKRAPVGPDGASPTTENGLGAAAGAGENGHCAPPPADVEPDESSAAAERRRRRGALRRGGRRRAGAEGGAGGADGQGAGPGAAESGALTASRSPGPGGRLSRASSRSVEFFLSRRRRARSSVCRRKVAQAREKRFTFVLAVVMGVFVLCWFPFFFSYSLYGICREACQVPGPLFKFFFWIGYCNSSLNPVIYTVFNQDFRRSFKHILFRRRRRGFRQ

Row | SMILES | cell count [1] | inhibition [1] | inhibition of aggregation [2] | nuclei count [2] | inhibition [3] | nuclei count [3] | fluorescence slope [4] | NADPH fluorescence slope [5] | slope [6] | inhibition [7] | inhibition [8]
1 | COCCN(C(=O)CNC(=O)c1ccco1)C(C(=O)NC1CCCCC1)c1cccc(OC)c1 (stereo not drawn) | 650 | -9.5% (inactive) | 15.9% (inactive) | 104% | 37% (inactive) | 101% | -0.444 (inactive) | -2e-05 (inactive) | 0.00264 (inactive) | 5.23% (inactive) | 36.9% (inactive)
2 | CCOc1ccccc1NC(=O)C1CCCN(S(=O)(=O)c2cccc3cccnc23)C1 (stereo not drawn) | 717 | 0% (inactive) | 14.7% (inactive) | 124% | -55.7% (inactive) | 101% | -0.55 (inactive) | -3.3e-05 (inactive) | 0.00547 (inactive) | 19.8% (inactive) | 43.4% (inactive)
3 | CCC12CN3CC(CC)(CN(C1)C3c1ccc(OC(C)C)cc1)C2=O (stereo not drawn) | 692 | 12.1% (inactive) | 10.5% (inactive) | 93.2% | -15.2% (inactive) | 94.3% | -0.528 (inactive) | -0.000143 (inactive) | 0.0058 (inactive) | 8.78% (inactive) | 15.9% (inactive)
4 | COCc1nnc(NC(=O)c2ccc(NC(C)=O)cc2)s1 | 684 | -12.6% (inactive) | -4.2% (inactive) | 95.9% | -22% (inactive) | 93.1% | -0.527 (inactive) | -3.7e-06 (inactive) | 0.00454 (inactive) | -5.57% (inactive) | -14.7% (inactive)
5 | CCOC(=O)c1cccc(NC(=O)CSc2nnc(C3CCCCC3)n2C)c1 | 291 | -10.5% (inactive) | 7.3% (inactive) | 117% | 18% (inactive) | 113% | -0.586 (inactive) | -3.6e-05 (inactive) | 0.00599 (inactive) | 12.9% (inactive) | 17.5% (inactive)
6 | CCOC(=O)Cc1csc(NC(=O)CSc2nnc(C(C)C)n2CC)n1 | 812 | -6.2% (inactive) | 13.4% (inactive) | 89.5% | -33.7% (inactive) | 119% | -0.317 (inactive) | 1.9e-05 (inactive) | 0.00691 (inactive) | 18.4% (inactive) | 21.8% (inactive)
7 | CCCCOC(=O)C1=C(C)Nc2ncnn2C1c1cccc(OC)c1OC (stereo not drawn) | 655 | 12.8% (inactive) | -20.9% (inactive) | 113% | -71.2% (inactive) | 111% | -0.403 (inactive) | -4e-05 (inactive) | 0.00417 (inactive) | 12.8% (inactive) | 9.22% (inactive)
8 | O=C(Nc1ccc(N2C(=O)C3C4C=CC(C4)C3C2=O)cc1)Nc1cccnc1 (stereo not drawn) | 426 | 0% (inactive) | -7.7% (inactive) | 104% | -33.4% (inactive) | 112% | -0.334 (inactive) | -2.1e-05 (inactive) | 0.00357 (inactive) | 7.37% (inactive) | 3.82% (inactive)
